{
  "source": "PubChem BioAssay (Tox21)",
  "note": "Records with an inconclusive call do not appear. Where a call stands in place of a potency, no number is given. Activity calls are given as the source filed them. The call rests on the fitted dose curve.",
  "data": [
    {"test": "p53 small molecule agonists, cell-based qHTS assay with rat liver microsomes (AID 1963578)", "settings": "HCT-116 p53RE-bla, beta-lactamase ratio, 16 h; series mostly up to 66 µM", "source_text": "U.S. Tox21 Program National Center for Advancing Translational Sciences [NCATS] Division of Preclinical Innovation [DPI] U.S. Environmental Protection Agency [EPA] National Institutes of Environmental Health Sciences [NIEHS] National Toxicology Program [NTP] U.S. Food and Drug Administration [FDA] Tox21 Assay Overview: p53, a tumor suppressor protein, is activated following cellular insult, including DNA damage and other cellular stresses. The activation of p53 regulates cell fate by inducing DNA repair, cell cycle arrest, apoptosis, or cellular senescence. The activation of p53, therefore, is a good indicator of DNA damage and other cellular stresses. […] The activation of the reporter gene under culture conditions can be detected by fluorescence intensity. This cell line was used to screen the Tox21 10K compound library in the condition of presence of rat liver microsomes and to identify agonists that activate the p53 signaling pathway after in vitro metabolic activation (Ooka et al., Archive of Toxicology 96:1975-1987, 2022).\nTox21 Assay Protocol Summary: The p53RE-bla cells were dispensed at 4,000cells/3ul/well in 1536-well black-clear bottom plates. After the assay plates were incubated at 37 C, 5% CO2 incubator for 5 hours, 23 nL of compounds dissolved in DMSO, positive controls or DMSO only was transferred to the assay plate. Following compound addition, 3 uL of rat liver microsomes (Molecular Toxicology, Boone, NC) at final concentration of 0.5 mg/mL and 1uL of Beta-Nicotinamide adenine dinucleotide 2-phosphate (NADPH) at final concentration of 0.5 mg/mL were transferred to the assay plate. The plates were incubated at 37 C for 16 hours. 1 uL of LiveBLAzer detection mixture was added to each well and the plates were incubated at room temperature in the dark for 2 h.", "values": [
      {"compound": "CC1CN1", "note": "(stereo not given)", "Potency": "inactive"},
      {"compound": "COC(=O)c1sccc1S(=O)(=O)NC(=O)Nc1nc(C)nc(OC)n1", "Potency": "inactive"},
      {"compound": "CN(C)c1ccccc1", "Potency": "inactive"},
      {"compound": "O=[N+]([O-])c1ccc(CBr)cc1", "Potency": "inactive"},
      {"compound": "CC[C@H](N)c1ccccc1", "Potency": "inactive"},
      {"compound": "CNC(=O)O/N=C/C(C)(C)S(C)=O", "note": "(stereo not given)", "Potency": "inactive"},
      {"compound": "C=Cc1cccc(CCl)c1", "Potency": "inactive"},
      {"compound": "Oc1cc(Cl)ccc1Oc1ccc(Cl)cc1Cl", "Potency": "inactive"},
      {"compound": "CCC(Br)(CC)C(=O)NC(N)=O", "Potency": "inactive"},
      {"compound": "CCCCCCCCCCCCCCCCn1cc[n+](C)c1", "Potency": "inactive"},
      {"compound": "CN(C)C(=O)C(c1ccccc1)c1ccccc1", "Potency": "inactive"},
      {"compound": "O=NN1CCCCC1", "Potency": "inactive"},
      {"compound": "O=S(=O)(O)C(F)(F)C(F)(F)C(F)(F)C(F)(F)C(F)(F)C(F)(F)C(F)(F)C(F)(F)F", "Potency": "inactive"},
      {"compound": "CCCOC(=O)c1cncn1C(C)c1ccccc1", "note": "(stereo not given)", "Potency": "inactive"},
      {"compound": "N#CSCSC#N", "Potency": "inactive"},
      {"compound": "CC[n+]1c(-c2ccccc2)c2cc(N)ccc2c2ccc(N)cc21", "Potency": "inactive"},
      {"compound": "CC1(C)C(=O)NC(=O)NC1=O", "Potency": "inactive"},
      {"compound": "CCN(CC)N=O", "Potency": "inactive"},
      {"compound": "CCC(CC)Nc1c([N+](=O)[O-])cc(C)c(C)c1[N+](=O)[O-]", "Potency": "inactive"},
      {"compound": "CN(C)CCc1c[nH]c2cccc(OP(=O)(O)O)c12", "Potency": "inactive"},
      {"compound": "O=c1ccc(=O)[nH][nH]1", "Potency": "inactive"},
      {"compound": "Cc1coc2c1CCC(C)C2", "note": "(stereo not given)", "Potency": "inactive"},
      {"compound": "COC(=O)c1ccccc1N", "Potency": "inactive"},
      {"compound": "Nc1ccc2ccccc2c1", "Potency": "inactive"},
      {"compound": "CCCCCCCCCCCCCl", "Potency": "inactive"},
      {"compound": "CCOc1ccc(N)cc1", "Potency": "inactive"},
      {"compound": "Nc1cccc(Cl)c1", "Potency": "inactive"},
      {"compound": "CCCCCBr", "Potency": "inactive"},
      {"compound": "C=CC(=O)OCC(C)C", "Potency": "inactive"},
      {"compound": "Oc1ccccc1Cl", "Potency": "inactive"},
      {"compound": "CN1CC[C@]23c4c5ccc(O)c4O[C@H]2[C@@H](O)CC[C@H]3[C@H]1C5", "Potency": "inactive"},
      {"compound": "Clc1nc(Cl)nc(Cl)n1", "Potency": "inactive"},
      {"compound": "CCc1cc(C)cc(CC)c1-c1c(OC(=O)C(C)(C)C)n2n(c1=O)CCOCC2", "Potency": "inactive"},
      {"compound": "C=CCN(CC=C)C(=O)C(Cl)Cl", "Potency": "inactive"},
      {"compound": "O=C(Cl)c1ccccc1", "Potency": "inactive"},
      {"compound": "O=[N+]([O-])/C=C/c1ccccc1", "Potency": "inactive"},
      {"compound": "C=CCSSCC=C", "Potency": "inactive"},
      {"compound": "CC[N+](=O)[O-]", "Potency": "inactive"},
      {"compound": "CCCCNC(=O)n1c(NC(=O)OC)nc2ccccc21", "Potency": "inactive"},
      {"compound": "c1ccc2c(c1)Nc1ccccc1S2", "Potency": "inactive"}
    ]}
  ]
}
